# Assay results as given in the supplement of paper PMC9135407.
# Values joined by “and” are separate entries in the source; they are usually repeats but may differ in a detail not shown here. Identical values can stand only once. Counter-ions that a name gives are not always drawn. Out of some 5,800 compounds screened, about 620 (11%) showed activity. What follows is part of a selection rich in actives, with near analogues and random picks from the rest. Unmarked numbers belong to inactive results.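 The calls were made as follows: active = score above a cut-off or among the top three wells of a plate; in these data no inactive exceeds 0.85.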
# System: primary human hepatic stellate cells (donor 1)
# Assay: scaled lipid accumulation score (0 = DMSO-like, 1 = nortriptyline-like); higher = stronger HSC inactivation (lipid re-accumulation), active = hit call of the paper
# Conditions: 48 h
# [1] = library stock concentration: 10 mM
# [2] = library stock concentration: 3.33 mM
# [3] = library stock concentration: 1 mM
# [4] = library stock concentration: 80 uM
# [5] = library stock concentration: 400 uM
# [6] = library stock concentration: 2 mM
smiles,measurement,setting,value
N[C@@H](Cc1ccc(F)cc1)C(=O)O [p-Fluoro-L-phenylalanine],scaled lipid accumulation score,[1],≤ -0.07
Nc1nc(-c2ccc(Cl)c(Cl)c2)c(-c2ccncc2)s1 [CGH 2466 dihydrochloride],scaled lipid accumulation score,[1],0.001
O=[N+]([O-])c1cc2nc(O)c(O)nc2cc1[N+](=O)[O-],scaled lipid accumulation score,[1],≤ -0.07 and ≤ 0
CC(C)[C@H](NC(=O)[C@H](CC(=O)O)NC(=O)[C@H](CCCCN)NC(=O)[C@@H](N)CCCN=C(N)N)C(=O)N[C@@H](Cc1ccc(O)cc1)C(=O)O,scaled lipid accumulation score,[1],≤ 0
CCOC(=O)[C@]12CC1/C(=N\O)c1ccccc1O2 (stereo partly specified),scaled lipid accumulation score,[1],≤ 0 and 0.015
CS(=O)(=O)O.Cc1ccc2c(c1)c1c3n2CCNC3CCC1 (stereo unspecified) [Pirlindole mesylate],scaled lipid accumulation score,[1],0.93 (active)
Cc1ccc2c(c1)c1c3n2CCNC3CCC1 (stereo unspecified) [Pirlindole mesylate],scaled lipid accumulation score,,0.472
c1cc2c(cc1C1CCCCC1)c1c3n2CCNC3CCC1 (stereo unspecified) [Tetrindole mesylate],scaled lipid accumulation score,[1],≤ 0
Cc1cncc2cccc(S(=O)(=O)N3CCCN(C(=O)CN)C[C@@H]3C)c12 [Rho Kinase Inhibitor IV],scaled lipid accumulation score,[2],≤ 0
C=CCN(C)CCCCCCOc1ccc(C(=O)c2ccc(Br)cc2)c(F)c1,scaled lipid accumulation score,[3],0.116
CCCCC/C=C\C/C=C\CCCCCCCC(=O)OCC(COC(=O)CCCCCCCCCCCCCCC)OC(=O)CCCCCCC/C=C\CCCCCCCC (racemic) [1-Palmitoyl-2-oleoyl-3-linoleoyl-rac-glycerol],scaled lipid accumulation score,[3],0.03
OC1C[C@@H]2[C@@H](CC[C@@H](O)CCc3ccccc3)[C@H](O)C[C@@H]2O1 (stereo partly specified) [Latanoprost Lactol],scaled lipid accumulation score,[3],0.027
COc1cc2ncnc(Nc3ccc(Oc4ccccc4)cc3)c2cc1OC [Src Kinase Inhibitor I],scaled lipid accumulation score,[2],≤ 0
COc1cc2ncnc(Nc3ccc(Cl)cc3Cl)c2cc1OC [Ste11 MAPKKK Activation Inhibitor],scaled lipid accumulation score,[2],≤ 0
"COc1cc2ncnc(Nc3cccc(O)c3)c2cc1OC [WHI-P180, Hydrochloride]",scaled lipid accumulation score,[2],≤ 0
COc1cc2ncnc(Nc3cccc(Cl)c3)c2cc1OC [AG-1478 (Tyrphostin AG-1478)] [listing 1 of 2 here],scaled lipid accumulation score,[2],≤ 0
COc1cc2ncnc(Nc3cccc(Cl)c3)c2cc1OC,scaled lipid accumulation score,[4],≤ -0.016
same,scaled lipid accumulation score,[5],≤ -0.016
same,scaled lipid accumulation score,[6],≤ -0.016
same,scaled lipid accumulation score,[2],≤ 0
same,scaled lipid accumulation score,[1],0.749
same,scaled lipid accumulation score,library stock concentration: 14.2 mM,0.452
COc1cc2ncnc(Nc3ccc(Oc4ccccc4)cc3)c2cc1OC,scaled lipid accumulation score,[1],0.029
COc1cc2ncnc(Nc3cccc(Cl)c3)c2cc1OC [Tyrphostin AG 1478],scaled lipid accumulation score,[1],0.882 (active)
COc1cc2ncnc(Nc3cccc(Cl)c3)c2cc1OC [AG-1478 (Tyrphostin AG-1478)] [listing 2 of 2 here],scaled lipid accumulation score,[1],1.07 (active)
CCCCCCCCCCCCCCCCOC[C@H](COP(=O)([O-])OCC[N+](C)(C)C)SC(C)=O [2-thio-PAF],scaled lipid accumulation score,[3],≤ 0
CN1C(=O)C(c2c[nH]c3ccccc23)=C(c2c[nH]c3ccccc23)C1=O [Bisindolylmaleimide V],scaled lipid accumulation score,[3],≤ 0
same,scaled lipid accumulation score,[2],≤ 0
C[C@H]1[C@H](C)CC[C@]2(C(=O)O[C@@H]3O[C@H](CO[C@@H]4O[C@H](CO)[C@@H](O[C@@H]5O[C@H](C)[C@H](O)[C@@H](O)[C@H]5O)[C@H](O)[C@H]4O)[C@@H](O)[C@H](O)[C@H]3O)CC[C@]3(C)C(=CC[C@@H]4[C@@]5(C)C[C@@H](O)[C@H](O)[C@@](C)(CO)[C@@H]5CC[C@]43C)[C@H]12 [Asiaticoside],scaled lipid accumulation score,,≤ 0
Cn1c(Nc2ccc(C(F)(F)F)cc2)nc2cc(Oc3ccnc(-c4ncc(C(F)(F)F)[nH]4)c3)ccc21,scaled lipid accumulation score,[4],≤ -0.001
same,scaled lipid accumulation score,[5],≤ -0.003
same,scaled lipid accumulation score,[6],0.037
same,scaled lipid accumulation score,[2],0.031
same,scaled lipid accumulation score,[1],0.077 and 0.031
O=C1Cc2c([nH]c3ccc(Br)cc23)-c2ncccc2N1 [1-Azakenpaullone],scaled lipid accumulation score,[2],0.405
same,scaled lipid accumulation score,[1],0.808
CCCCCCCCCCCCCCCCOCC(COP(=O)([O-])OCC[N+](C)(C)C)OC (stereo unspecified) [1-Hexadecyl-2-methylglycero-3 PC],scaled lipid accumulation score,[3],0.043
COc1cc(C[C@@H](CO)[C@H](CO)Cc2ccc(O)c(OC)c2)ccc1O,scaled lipid accumulation score,[1],0.022
NC[C@H]1c(c2C[C@@H]([C@]3(C4)CC(CC45)CC(C5)C3)O1)ccc(O)c2O.Cl,scaled lipid accumulation score,[1],1.19 (active)
NC[C@@H]1O[C@H](c2ccccc2)Cc2c1ccc(O)c2O,scaled lipid accumulation score,[1],≤ 0
NC[C@@H]1O[C@H](C23CC4CC(CC(C4)C2)C3)Cc2c1ccc(O)c2O,scaled lipid accumulation score,[1],0.438
